Laboratory results from PubChem BioAssay (NCATS).
Where “and” joins values, the source holds several entries; their conditions need not be identical. Identical values can stand only once. Inconclusive results are not listed. Some structures have more than one record in an assay (separate samples or runs), and their calls can disagree. Calls of active or inactive are those of the source. Unless noted, the call rests on the fitted dose curve.

Columns and labels:
[1] = target: Bile acid receptor (Homo sapiens) (UniProt Q96RI1); experiment: qHTS assay for small molecule agonists of farnesoid X receptor signaling (AID 588527); conditions: HEK293T FXR-UAS-bla, beta-lactamase ratio, 16 h; stronger effect = higher value;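 further: series mostly up to about 77 µM; 0% = vehicle basal and 100% = reference agonist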
Sequence of Bile acid receptor (Homo sapiens) (Q96RI1 whole entry, looked up): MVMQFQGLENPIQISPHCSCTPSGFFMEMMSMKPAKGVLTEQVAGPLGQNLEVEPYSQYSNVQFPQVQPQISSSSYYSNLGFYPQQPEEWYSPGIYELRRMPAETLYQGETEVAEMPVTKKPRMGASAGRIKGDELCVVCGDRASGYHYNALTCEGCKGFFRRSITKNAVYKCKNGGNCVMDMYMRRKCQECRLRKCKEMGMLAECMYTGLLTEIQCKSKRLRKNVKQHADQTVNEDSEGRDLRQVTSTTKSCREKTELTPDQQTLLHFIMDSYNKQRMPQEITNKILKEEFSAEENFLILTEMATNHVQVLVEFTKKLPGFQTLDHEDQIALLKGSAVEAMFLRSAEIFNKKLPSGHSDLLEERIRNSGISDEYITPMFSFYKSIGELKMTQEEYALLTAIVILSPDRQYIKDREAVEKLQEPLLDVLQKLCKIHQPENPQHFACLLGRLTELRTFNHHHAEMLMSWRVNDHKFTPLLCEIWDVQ
Summary of the method: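 FXR-UAS-bla HEK293T, 10% dialyzed FBS; cpds up to 92 uM titration, 16 h 37 C; CCF4 dye 2 h RT; fluorescence. Normalized to chenodeoxycholic acid 100 uM (100%) and DMSO (0%); Hill fit gives EC50, efficacy.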

[2] = target: Peroxisome proliferator-activated receptor gamma (Homo sapiens) (UniProt P37231); experiment: qHTS assay for small molecule antagonists of peroxisome proliferator-activated receptor gamma signaling (AID 588537; active means well fitted inhibition curve with a large enough effect in the signal ratio, with a control signal flat, not every such curve was filed as active; the % refers to the signal ratio; further: potency means the concentration at half of the fitted maximal effect)
Sequence of Peroxisome proliferator-activated receptor gamma (Homo sapiens) (P37231 whole entry, looked up): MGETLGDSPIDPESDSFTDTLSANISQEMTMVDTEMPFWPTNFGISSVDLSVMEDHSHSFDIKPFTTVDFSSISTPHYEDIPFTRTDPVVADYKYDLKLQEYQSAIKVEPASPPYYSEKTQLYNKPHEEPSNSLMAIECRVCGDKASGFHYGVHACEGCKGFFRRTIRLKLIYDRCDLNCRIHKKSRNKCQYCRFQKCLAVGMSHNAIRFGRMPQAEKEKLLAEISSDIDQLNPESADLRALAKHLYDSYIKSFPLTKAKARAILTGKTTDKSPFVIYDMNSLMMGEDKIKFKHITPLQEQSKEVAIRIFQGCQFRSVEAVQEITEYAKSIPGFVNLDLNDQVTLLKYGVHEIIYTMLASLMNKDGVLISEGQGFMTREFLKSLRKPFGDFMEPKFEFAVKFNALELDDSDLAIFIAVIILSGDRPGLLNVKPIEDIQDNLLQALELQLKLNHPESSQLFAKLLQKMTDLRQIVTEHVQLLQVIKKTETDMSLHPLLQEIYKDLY
Summary of the method: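 Read-out: CCF4 fluorescence (ex 405, em 460/530 nm) after 2 h at RT. Cells were HEK293 carrying a UAS-bla reporter and treated 16 h at 37 C with compound plus rosiglitazone (50 nM final). Normalized to rosiglitazone and DMSO.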

[3] = target: Thyroid hormone receptor beta (Homo sapiens) (UniProt P10828); experiment: qHTS assay for small molecule antagonists of thyroid hormone receptor beta signaling (AID 588547; active means well fitted inhibition curve with a large enough effect in the signal ratio, with a control signal flat, not every such curve was filed as active; the % refers to the signal ratio;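 further: cells stimulated with 0.4 nM T3 agonist during compound exposure; series mostly up to about 77 µM; on the % scale 0 is the no-effect control and ±100 the full control effect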); conditions: TR-UAS-bla HEK293, beta-lactamase ratio, antagonist mode, 18 h
Sequence of Thyroid hormone receptor beta (Homo sapiens) (P10828 whole entry, looked up): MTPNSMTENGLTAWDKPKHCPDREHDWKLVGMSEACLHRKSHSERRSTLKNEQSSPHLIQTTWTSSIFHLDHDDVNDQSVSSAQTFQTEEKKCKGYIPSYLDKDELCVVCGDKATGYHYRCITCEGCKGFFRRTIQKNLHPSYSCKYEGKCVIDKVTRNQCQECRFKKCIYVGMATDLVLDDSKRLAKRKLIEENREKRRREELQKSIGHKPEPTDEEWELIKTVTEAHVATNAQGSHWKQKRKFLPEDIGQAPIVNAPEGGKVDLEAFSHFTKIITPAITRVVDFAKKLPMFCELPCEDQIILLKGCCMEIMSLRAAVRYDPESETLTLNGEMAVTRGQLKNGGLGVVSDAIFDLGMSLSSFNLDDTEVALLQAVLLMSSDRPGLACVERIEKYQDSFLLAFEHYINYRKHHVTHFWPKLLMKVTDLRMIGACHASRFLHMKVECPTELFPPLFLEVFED
Summary of the method: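 TR-UAS-bla GripTite HEK293 cells in 2% charcoal/dextran FBS medium; compounds 0.59 nM to 92 uM with T3 at 0.4nM final, 18 h at 37 C. Beta-lactamase read by CCF4 fluorescence (460/530 nm); Hill fits gave IC50 and efficacy.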

[4] = target: Glucocorticoid receptor (Homo sapiens) (UniProt P04150); experiment: qHTS assay for small molecule agonists of glucocorticoid receptor signaling (AID 588532; active means well fitted curve in the direction sought with a large enough effect in the signal ratio, with a control signal flat; the % refers to the signal ratio;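 further: 100% = dexamethasone at 0.1 µM and 0% = DMSO only wells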); conditions: HeLa MMTV-bla, beta-lactamase ratio, agonist, 18 h; stronger effect = higher value; percent of dexamethasone control, DMSO zero
Sequence of Glucocorticoid receptor (Homo sapiens) (P04150 whole entry, looked up): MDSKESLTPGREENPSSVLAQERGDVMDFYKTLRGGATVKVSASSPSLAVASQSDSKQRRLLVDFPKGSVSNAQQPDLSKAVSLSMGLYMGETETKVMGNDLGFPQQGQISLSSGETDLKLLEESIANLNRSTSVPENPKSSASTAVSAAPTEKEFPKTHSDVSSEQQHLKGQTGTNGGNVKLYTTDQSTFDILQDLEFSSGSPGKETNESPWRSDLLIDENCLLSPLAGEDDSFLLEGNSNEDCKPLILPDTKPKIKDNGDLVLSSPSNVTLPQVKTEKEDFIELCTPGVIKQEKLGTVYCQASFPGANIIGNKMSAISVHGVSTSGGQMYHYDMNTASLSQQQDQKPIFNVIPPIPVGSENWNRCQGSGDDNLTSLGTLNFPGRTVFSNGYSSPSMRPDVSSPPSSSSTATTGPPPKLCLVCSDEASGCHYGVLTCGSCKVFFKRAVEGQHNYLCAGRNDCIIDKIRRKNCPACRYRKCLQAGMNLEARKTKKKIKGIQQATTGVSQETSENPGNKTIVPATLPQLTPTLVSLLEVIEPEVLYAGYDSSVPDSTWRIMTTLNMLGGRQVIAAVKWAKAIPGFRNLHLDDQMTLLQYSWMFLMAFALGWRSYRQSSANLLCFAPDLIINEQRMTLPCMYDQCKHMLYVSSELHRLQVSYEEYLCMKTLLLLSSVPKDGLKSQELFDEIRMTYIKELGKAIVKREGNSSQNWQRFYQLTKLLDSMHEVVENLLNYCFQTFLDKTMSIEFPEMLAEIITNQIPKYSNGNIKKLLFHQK
Summary of the method: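 MMTV-bla HeLa beta-lactamase reporter cells in 1% charcoal/dextran FBS medium, compounds up to 92 uM for 18 h at 37 C, CCF4 readout; normalized to 0.1 uM dexamethasone (100%), EC50 and efficacy from Hill fits.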

[5] = target: Peroxisome proliferator-activated receptor delta (Homo sapiens) (UniProt Q03181); experiment: qHTS assay for small molecule agonists of peroxisome proliferator-activated receptor delta signaling (AID 588534);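 further: 0% = DMSO basal wells and 100% = positive control agonist at 10 µM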
Summary of the method: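 Titration series tested in agonist mode on beta-lactamase reporter cells; 18 hrs at 37 C after a 5 hr pre-incubation. Readout: CCF4 fluorescence, 2 hrs RT. Hill equation gives EC50 and maximal response.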

[6] = target: Peroxisome proliferator-activated receptor gamma (Homo sapiens) (UniProt P37231); experiment: qHTS assay for small molecule agonists of peroxisome proliferator-activated receptor gamma signaling (AID 588536; active means well fitted curve in the direction sought with a large enough effect in the signal ratio, with a control signal flat, not every such curve was filed as active; the % refers to the signal ratio;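 further: 0% = DMSO basal wells and 100% = rosiglitazone at 2 µM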)
Summary of the method: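 Compound treatment: 16 h, 37 C, HEK293 GeneBLAzer cells. Detection: CCF4, 2 h RT. Values: Hill-fit EC50, efficacy as % of 2 uM rosiglitazone.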

[7] = target: Vitamin D3 receptor (Homo sapiens) (UniProt P11473); experiment: qHTS assay for small molecule antagonists of vitamin D receptor signaling (AID 588541);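 further: receptor activated by calcitriol during compound treatment; series mostly up to about 77 µM; on the % scale 0 is the no-effect control and ±100 the full control effect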
Sequence of Vitamin D3 receptor (Homo sapiens) (P11473 whole entry, looked up): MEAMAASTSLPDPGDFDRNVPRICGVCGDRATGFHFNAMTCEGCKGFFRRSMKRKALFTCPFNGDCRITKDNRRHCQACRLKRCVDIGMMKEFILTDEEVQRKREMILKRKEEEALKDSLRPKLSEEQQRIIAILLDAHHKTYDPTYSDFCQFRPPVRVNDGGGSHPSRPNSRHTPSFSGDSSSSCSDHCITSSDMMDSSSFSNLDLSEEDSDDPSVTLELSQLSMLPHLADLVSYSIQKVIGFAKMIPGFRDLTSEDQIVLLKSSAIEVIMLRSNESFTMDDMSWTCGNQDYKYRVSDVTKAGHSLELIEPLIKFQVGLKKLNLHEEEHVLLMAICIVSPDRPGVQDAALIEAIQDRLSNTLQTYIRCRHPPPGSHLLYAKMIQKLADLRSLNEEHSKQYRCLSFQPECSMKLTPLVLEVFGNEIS
Summary of the method: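 VDR-UAS-bla HEK293T cells in 2% charcoal-stripped FBS were stimulated with 1-alpha,25-dihydroxyvitamin D3 (3 nM final) plus compound for 16 h at 37 C. The beta-lactamase CCF4 readout was normalized to 50 nM agonist and DMSO, and Hill fits gave IC50.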

[8] = target: Thyroid hormone receptor beta (Homo sapiens) (UniProt P10828); experiment: qHTS assay for small molecule agonists of thyroid hormone receptor beta signaling (AID 588545)
Summary of the method: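 Cells (2500/well) were seeded, incubated 4 hrs at 37 C, dosed with a compound series, incubated 18 hrs, loaded with CCF4 dye for 2 hrs at RT, then read for fluorescence. Data were scaled between DMSO (0%) and 10 nM T3 (100%).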

[9] = qHTS assay for small molecule antagonists of retinoid X receptor alpha signaling (AID 588546; active means well fitted inhibition curve with a large enough effect in the signal ratio, with a control signal flat, not every such curve was filed as active; the % refers to the signal ratio;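 further: cells stimulated with 9-cis-retinoic acid as agonist; on the % scale 0 is the no-effect control and ±100 the full control effect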); conditions: HEK293T RXRa-UAS-bla, beta-lactamase ratio, antagonist mode; measured here: W530 green channel, cytotoxicity proxy
Summary of the method: (§1)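 Beta-lactamase reporter inhibition, read as CCF4 fluorescence ratio (ex 405, em 460/530 nm) after 2 h at RT. HEK293T UAS-bla cells, 2500/well, were stimulated with 9-cis-RA at 500 or 100 nM final alongside test compound for 18 h at 37 C.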

[10] = target: Retinoic acid receptor RXR-alpha (Homo sapiens) (UniProt P19793); experiment: as above; conditions: HEK293T RXRa-UAS-bla, beta-lactamase ratio, antagonist mode
Sequence of Retinoic acid receptor RXR-alpha (Homo sapiens) (P19793 whole entry, looked up): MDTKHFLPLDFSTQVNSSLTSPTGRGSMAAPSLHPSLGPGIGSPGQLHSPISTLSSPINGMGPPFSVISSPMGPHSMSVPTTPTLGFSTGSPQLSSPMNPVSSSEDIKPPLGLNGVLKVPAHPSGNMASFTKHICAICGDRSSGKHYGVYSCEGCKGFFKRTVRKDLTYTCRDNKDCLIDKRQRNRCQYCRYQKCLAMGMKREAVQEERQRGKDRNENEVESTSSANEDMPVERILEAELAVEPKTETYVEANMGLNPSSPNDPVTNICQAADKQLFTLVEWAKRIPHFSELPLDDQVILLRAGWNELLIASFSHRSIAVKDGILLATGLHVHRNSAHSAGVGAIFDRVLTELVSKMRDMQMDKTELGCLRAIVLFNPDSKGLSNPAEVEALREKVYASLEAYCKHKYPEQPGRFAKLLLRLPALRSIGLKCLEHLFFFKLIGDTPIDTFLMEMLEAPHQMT
Summary of the method: as §1

[11] = target: Voltage-gated inwardly rectifying potassium channel KCNH2 (Homo sapiens) (UniProt Q12809); experiment: qHTS Assay for Small Molecule Inhibitors of the Human hERG Channel Activity (AID 588834; active means well fitted inhibition curve with a large enough effect;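 further: lower thallium flux fluorescence means stronger hERG block; nearly all actives have a fitted effect of over 50% in size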; further: potency means the concentration at half of the fitted maximal effect)
Sequence of Voltage-gated inwardly rectifying potassium channel KCNH2 (Homo sapiens) (Q12809 whole entry, looked up): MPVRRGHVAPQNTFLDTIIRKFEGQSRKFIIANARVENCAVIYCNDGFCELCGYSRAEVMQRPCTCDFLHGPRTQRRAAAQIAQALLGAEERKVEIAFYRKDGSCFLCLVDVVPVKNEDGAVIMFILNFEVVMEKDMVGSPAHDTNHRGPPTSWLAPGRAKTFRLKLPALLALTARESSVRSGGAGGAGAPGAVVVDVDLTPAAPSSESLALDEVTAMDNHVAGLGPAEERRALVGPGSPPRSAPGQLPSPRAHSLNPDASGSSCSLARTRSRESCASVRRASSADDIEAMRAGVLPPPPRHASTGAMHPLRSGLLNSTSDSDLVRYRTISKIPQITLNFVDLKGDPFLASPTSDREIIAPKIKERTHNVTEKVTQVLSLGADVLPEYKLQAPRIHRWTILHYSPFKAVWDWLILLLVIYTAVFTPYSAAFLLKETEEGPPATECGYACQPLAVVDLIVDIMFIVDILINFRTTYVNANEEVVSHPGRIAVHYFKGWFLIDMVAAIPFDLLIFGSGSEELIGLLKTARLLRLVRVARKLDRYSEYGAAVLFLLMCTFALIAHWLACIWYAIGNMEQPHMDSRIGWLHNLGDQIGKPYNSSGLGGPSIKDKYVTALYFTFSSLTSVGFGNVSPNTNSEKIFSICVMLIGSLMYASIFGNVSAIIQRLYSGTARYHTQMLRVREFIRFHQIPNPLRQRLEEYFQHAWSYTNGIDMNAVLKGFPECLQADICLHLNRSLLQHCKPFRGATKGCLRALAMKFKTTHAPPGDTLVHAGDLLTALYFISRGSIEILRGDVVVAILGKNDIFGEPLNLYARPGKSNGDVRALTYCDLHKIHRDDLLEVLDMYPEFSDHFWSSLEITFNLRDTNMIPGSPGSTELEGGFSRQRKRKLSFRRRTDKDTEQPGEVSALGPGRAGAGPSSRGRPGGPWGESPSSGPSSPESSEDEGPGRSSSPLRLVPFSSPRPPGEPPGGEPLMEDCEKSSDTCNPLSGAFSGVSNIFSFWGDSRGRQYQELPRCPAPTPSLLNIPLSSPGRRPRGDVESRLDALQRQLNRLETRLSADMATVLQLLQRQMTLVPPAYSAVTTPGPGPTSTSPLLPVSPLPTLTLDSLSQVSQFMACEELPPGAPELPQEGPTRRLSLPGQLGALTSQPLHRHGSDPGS
Summary of the method: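 Cells were infected with hERG-BacMam virus for 4 hrs at room temperature, grown overnight, then seeded at 2000/well. After dye loading and roughly 10 min compound treatment, thallium influx was triggered and fluorescence recorded.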

[12] = target: Luciferin 4-monooxygenase (Photinus pyralis) (UniProt P08659); experiment: Biochemical firefly luciferase enzyme assay for NPC (AID 624030; active means well fitted inhibition curve with a large enough effect;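 further: purified P. pyralis luciferase at 10 nM with luciferin and ATP substrate; series mostly up to about 59 µM; 0% = DMSO and -100% = full luciferase inhibition by PTC124 control; nearly all actives have a fitted effect of over 70% in size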)
Sequence of Luciferin 4-monooxygenase (Photinus pyralis) (P08659 whole entry, looked up): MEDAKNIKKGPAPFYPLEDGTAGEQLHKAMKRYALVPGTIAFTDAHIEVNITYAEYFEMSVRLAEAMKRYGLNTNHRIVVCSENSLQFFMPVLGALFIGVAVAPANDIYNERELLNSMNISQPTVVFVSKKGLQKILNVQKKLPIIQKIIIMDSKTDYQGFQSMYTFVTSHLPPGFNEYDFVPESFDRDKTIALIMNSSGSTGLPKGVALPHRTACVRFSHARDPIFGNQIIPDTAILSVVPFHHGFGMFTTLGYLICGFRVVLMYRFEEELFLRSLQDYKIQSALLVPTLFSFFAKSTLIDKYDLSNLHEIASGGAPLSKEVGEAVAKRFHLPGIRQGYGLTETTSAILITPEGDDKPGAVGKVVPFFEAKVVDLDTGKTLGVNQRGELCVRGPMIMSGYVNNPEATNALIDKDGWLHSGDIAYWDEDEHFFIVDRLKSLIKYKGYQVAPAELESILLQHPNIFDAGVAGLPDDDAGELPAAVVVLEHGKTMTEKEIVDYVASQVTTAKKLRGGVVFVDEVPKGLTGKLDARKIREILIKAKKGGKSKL
Summary of the method: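 Purified P. pyralis luciferase at 10 nM in 50 mM Tris Acetate (final), luminescence read within 5 minutes of enzyme addition to compounds. Activity normalised to PTC124 versus DMSO; concentration-response curves classed by r2, magnitude and activity.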

[13] = target: Bile acid receptor (Homo sapiens) (UniProt Q96RI1); experiment: qHTS assay for small molecule antagonists of farnesoid X receptor signaling (AID 588526); further: on the % scale 0 is the no-effect control and ±100 the full control effect
Summary of the method: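 Antagonist mode: titrated compounds tested against chenodeoxycholic acid stimulation (normalized to 50 uM CDCA and DMSO) in GeneBLAzer HEK293T cells for 16 h. Beta-lactamase read by CCF4 fluorescence; IC50 from Hill fits.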

[14] = qHTS assay for small molecule antagonists of peroxisome proliferator-activated receptor delta signaling (AID 588535; active means well fitted inhibition curve with a large enough effect in the signal ratio, with a control signal flat, not every such curve was filed as active; the % refers to the signal ratio;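 on max response: cells co-treated with a PPAR-delta agonist as stimulator during compound exposure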); conditions: HEK293T PPARd-UAS-bla, beta-lactamase FRET ratio, 18 h; 460 nm channel
Summary of the method: (§2)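 Beta-lactamase reporter read-out (405 nm excitation, 460/530 nm emission) after CCF4 loading for 2 hrs at RT. HEK293T PPAR-delta-UAS-bla cells, 2% charcoal/dextran FBS, compounds for 18 hrs at 37 C. Hill fit gave IC50 and efficacy.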

[15] = target: Peroxisome proliferator-activated receptor delta (Homo sapiens) (UniProt Q03181); experiment: as above
Summary of the method: as §2

[16] = qHTS assay for small molecule agonists of retinoid X receptor alpha signaling (AID 588544); conditions: HEK293T RXRa-UAS-bla, beta-lactamase reporter, 18 h; 530 nm emission;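 on activation: 0% = DMSO basal wells and 100% = reference agonist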
[17] = target: Retinoic acid receptor RXR-alpha (Homo sapiens) (UniProt P19793); experiment: as above
[18] = target: Glucocorticoid receptor (Homo sapiens) (UniProt P04150); experiment: qHTS assay for small molecule antagonists of glucocorticoid receptor signaling (AID 588533; active means well fitted inhibition curve with a large enough effect in the signal ratio, with a control signal flat, not every such curve was filed as active; the % refers to the signal ratio; further: on the % scale 0 is the no-effect control and ±100 the full control effect)
Summary of the method: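 Antagonist-mode qHTS: compound titrations added to GRE-bla HeLa cells, then dexamethasone 2 nM final; 18 h, 37 C. CCF4 FRET fluorescence normalized to dexamethasone and DMSO; IC50 from Hill fit.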

c1ccc2occc2c1
inactive: activation [1] 3.58% and 1.61% | Potency [2] | activity change % (negative = inhibition) [3] -0.0158% and 0.269%

COc1ccc(C(c2ccc(OC)cc2)C(Cl)(Cl)Cl)cc1
-3.69% and 8.92%: max response [9]
inactive and 28.2 µM (active): Potency [2]
inactive: activation [1] 7.99% and 4.38% and 7.59% | activation [4] 4.73% and 3.18% and 4.31% | outcome [5] | outcome [6] | Potency [7] | outcome [8] | max response [10] -30.1% and -25% | activity change % (negative = inhibition) [3] 0.506% and -1.09% and 26% | Potency [12]
active: Potency [11] 10 µM and 22.4 µM

COC(=O)c1c(Cl)c(Cl)c(C(=O)OC)c(Cl)c1Cl
inactive: activation [1] 2.52% | outcome [5]

O=C(NO)c1ccccc1
inactive: activation [1] -3.15% | outcome [5]

O=[N+]([O-])c1c(Cl)c(Cl)cc(Cl)c1Cl
-4.05%: max response [9]
active: Potency [2] 15.8 µM
-4.54%: max response [14]
inactive: outcome [13] | activation [1] -1.27% | outcome [5] | Potency [15] | outcome [6] | Potency [7] | Potency [17] | outcome [8] | max response [10] 6.87% | activity change % (negative = inhibition) [3] -0.964% | Potency [11] | Potency [12]
-2.76%: max response [16]

CCCCC(CC)COC(=O)c1ccccc1C(=O)OCC(CC)CCCC (stereo not drawn)
inactive: outcome [13] | activation [1] 0.71% and -2.22% | activation [4] 0.194% and -1.46% | Potency [18] | outcome [5] | Potency [15] | outcome [6] | Potency [2] | Potency [7] | Potency [17] | outcome [8] | max response [10] 9.66% and 2.99% | activity change % (negative = inhibition) [3] -25.5% and -4.42% | Potency [11] | Potency [12]
-2.79% and 33.6%: max response [14]
-20.4% and -8.96%: max response [16]
-12.5% and -12.9%: max response [9]

CC1=NN(c2ccccc2)C(=O)C1
inactive: activation [1] -5.46% and -0.633% | outcome [5]

CCO/N=C(\CC)C1=C(O)CC(c2c(C)cc(C)cc2C)CC1=O (stereo not drawn)
-8.17%: max response [9]
inactive: outcome [13] | activation [1] 1.57% | activation [4] -3.56% | Potency [18] | outcome [5] | Potency [15] | Potency [2] | Potency [7] | outcome [8] | max response [10] -5.84% | activity change % (negative = inhibition) [3] 5.1%
11.4%: max response [14]
